Laboratory results: the supplement of paper PMC10849652
Of roughly 7,900 targets only a part is listed; those with a hit were picked by preference. About 0.6% of all pairs of compound and target were hits. A number with no mark means an inactive call.

What was measured:
Assay in all cases: log2 fold change, soluble protein after heating vs DMSO (PISA); higher = thermal stabilisation; K562 cells, 10 uM, 30 min; active = over 0.2 and 3.5 SD of the protein, either way, in both replicates (recomputed)
[1] = compound: NC(=O)Nc1cc(-c2cccc(F)c2)sc1C(=O)N[C@H]1CCCNC1
Summary of the method: (§1)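 Soluble protein was quantified by TMTpro 16plex LC-MS/MS after channel sums were equalised. It was obtained as the supernatant after 21,000xg for 90 min from pooled aliquots of K562 cells (2×10^6 cells/mL, 10 μM compound, 30 min) heated for 3 min across 48°C-58°C and extracted in PBS with 0.5% NP-40 at 4°C. Thermal stability values are relative to control samples and come from duplicates. They are given as log2 fold changes.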

[2] = compound: NC(=O)c1cnc(N[C@@H]2CCCC[C@@H]2N)nc1Nc1cccc(-n2nccn2)c1
Summary of the method: as §1

[3] = compound: NC1(c2ccc(-c3nc4ccn5c(=O)[nH]nc5c4cc3-c3ccccc3)cc2)CCC1
Summary of the method: as §1

[4] = compound: NCC(=O)Nc1ccc(-n2nc(C(F)(F)F)cc2-c2ccc3c(ccc4ccccc43)c2)cc1
Summary of the method: as §1

entinostat = compound: Nc1ccccc1NC(=O)c1ccc(CNC(=O)OCc2cccnc2)cc1 [entinostat]
Summary of the method: as §1

vorinostat = compound: O=C(CCCCCCC(=O)Nc1ccccc1)NO [vorinostat]
Summary of the method: as §1

citarinostat = compound: O=C(CCCCCCNC(=O)c1cnc(N(c2ccccc2)c2ccccc2Cl)nc1)NO [citarinostat]
Summary of the method: as §1

silmitasertib = compound: O=C(O)c1ccc2c(c1)nc(Nc1cccc(Cl)c1)c1ccncc12 [silmitasertib]
Summary of the method: as §1

[5] = compound: O=C1NC(=O)C(c2cnc3ccccn23)=C1c1cn2c3c(cc(F)cc13)CN(C(=O)N1CCCCC1)CC2
Summary of the method: as §1

[6] = compound: c1cc(OCCN2CCCCC2)cc(-c2n[nH]c3ccc(-c4nnc[nH]4)cc23)c1
Summary of the method: as §1

entospletinib = compound: c1cn2cc(-c3ccc4cn[nH]c4c3)nc(Nc3ccc(N4CCOCC4)cc3)c2n1 [entospletinib]
Summary of the method: as §1

Chain of UniProt Q9C073 (Q9C073 whole entry, looked up): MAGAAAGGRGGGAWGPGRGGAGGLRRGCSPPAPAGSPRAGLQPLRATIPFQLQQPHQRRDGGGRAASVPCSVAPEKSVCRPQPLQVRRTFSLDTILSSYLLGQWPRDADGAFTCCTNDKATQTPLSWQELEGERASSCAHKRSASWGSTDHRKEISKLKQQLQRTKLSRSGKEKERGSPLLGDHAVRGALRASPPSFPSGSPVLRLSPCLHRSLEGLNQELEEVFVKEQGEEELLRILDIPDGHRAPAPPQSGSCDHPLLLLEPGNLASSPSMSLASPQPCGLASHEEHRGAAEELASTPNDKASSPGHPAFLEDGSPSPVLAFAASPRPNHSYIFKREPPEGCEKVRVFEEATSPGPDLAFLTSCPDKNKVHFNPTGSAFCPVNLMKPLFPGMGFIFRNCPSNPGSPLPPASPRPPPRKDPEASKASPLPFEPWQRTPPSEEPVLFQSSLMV
Chain of UniProt Q5QP82 (Q5QP82 whole entry, looked up): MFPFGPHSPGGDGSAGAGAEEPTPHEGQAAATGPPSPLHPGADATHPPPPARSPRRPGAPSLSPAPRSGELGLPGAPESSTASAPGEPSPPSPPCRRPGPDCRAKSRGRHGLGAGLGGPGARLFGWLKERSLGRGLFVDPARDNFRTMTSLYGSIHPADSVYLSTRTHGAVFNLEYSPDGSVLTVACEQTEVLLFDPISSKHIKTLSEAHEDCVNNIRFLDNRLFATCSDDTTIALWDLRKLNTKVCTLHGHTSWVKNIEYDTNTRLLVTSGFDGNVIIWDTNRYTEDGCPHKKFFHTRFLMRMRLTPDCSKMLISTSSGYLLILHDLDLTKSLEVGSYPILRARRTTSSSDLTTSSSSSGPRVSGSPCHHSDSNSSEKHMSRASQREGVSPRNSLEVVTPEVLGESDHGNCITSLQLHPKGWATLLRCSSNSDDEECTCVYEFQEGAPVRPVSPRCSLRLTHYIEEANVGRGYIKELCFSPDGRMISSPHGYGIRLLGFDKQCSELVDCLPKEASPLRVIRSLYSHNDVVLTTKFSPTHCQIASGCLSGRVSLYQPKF
Chain of UniProt Q9UJU6 (Q9UJU6 whole entry, looked up): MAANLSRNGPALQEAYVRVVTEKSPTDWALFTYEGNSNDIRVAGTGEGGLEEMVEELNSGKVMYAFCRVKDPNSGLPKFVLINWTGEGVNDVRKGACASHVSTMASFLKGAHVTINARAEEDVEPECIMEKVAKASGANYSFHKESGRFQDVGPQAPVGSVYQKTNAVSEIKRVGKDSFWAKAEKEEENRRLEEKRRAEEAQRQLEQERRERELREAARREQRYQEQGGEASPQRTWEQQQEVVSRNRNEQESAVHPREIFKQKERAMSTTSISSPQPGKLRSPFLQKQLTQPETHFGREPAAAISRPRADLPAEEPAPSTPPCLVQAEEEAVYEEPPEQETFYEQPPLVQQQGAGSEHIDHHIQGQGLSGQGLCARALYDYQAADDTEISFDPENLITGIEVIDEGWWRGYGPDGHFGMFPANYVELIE
Chain of UniProt P39880 (P39880 whole entry, looked up): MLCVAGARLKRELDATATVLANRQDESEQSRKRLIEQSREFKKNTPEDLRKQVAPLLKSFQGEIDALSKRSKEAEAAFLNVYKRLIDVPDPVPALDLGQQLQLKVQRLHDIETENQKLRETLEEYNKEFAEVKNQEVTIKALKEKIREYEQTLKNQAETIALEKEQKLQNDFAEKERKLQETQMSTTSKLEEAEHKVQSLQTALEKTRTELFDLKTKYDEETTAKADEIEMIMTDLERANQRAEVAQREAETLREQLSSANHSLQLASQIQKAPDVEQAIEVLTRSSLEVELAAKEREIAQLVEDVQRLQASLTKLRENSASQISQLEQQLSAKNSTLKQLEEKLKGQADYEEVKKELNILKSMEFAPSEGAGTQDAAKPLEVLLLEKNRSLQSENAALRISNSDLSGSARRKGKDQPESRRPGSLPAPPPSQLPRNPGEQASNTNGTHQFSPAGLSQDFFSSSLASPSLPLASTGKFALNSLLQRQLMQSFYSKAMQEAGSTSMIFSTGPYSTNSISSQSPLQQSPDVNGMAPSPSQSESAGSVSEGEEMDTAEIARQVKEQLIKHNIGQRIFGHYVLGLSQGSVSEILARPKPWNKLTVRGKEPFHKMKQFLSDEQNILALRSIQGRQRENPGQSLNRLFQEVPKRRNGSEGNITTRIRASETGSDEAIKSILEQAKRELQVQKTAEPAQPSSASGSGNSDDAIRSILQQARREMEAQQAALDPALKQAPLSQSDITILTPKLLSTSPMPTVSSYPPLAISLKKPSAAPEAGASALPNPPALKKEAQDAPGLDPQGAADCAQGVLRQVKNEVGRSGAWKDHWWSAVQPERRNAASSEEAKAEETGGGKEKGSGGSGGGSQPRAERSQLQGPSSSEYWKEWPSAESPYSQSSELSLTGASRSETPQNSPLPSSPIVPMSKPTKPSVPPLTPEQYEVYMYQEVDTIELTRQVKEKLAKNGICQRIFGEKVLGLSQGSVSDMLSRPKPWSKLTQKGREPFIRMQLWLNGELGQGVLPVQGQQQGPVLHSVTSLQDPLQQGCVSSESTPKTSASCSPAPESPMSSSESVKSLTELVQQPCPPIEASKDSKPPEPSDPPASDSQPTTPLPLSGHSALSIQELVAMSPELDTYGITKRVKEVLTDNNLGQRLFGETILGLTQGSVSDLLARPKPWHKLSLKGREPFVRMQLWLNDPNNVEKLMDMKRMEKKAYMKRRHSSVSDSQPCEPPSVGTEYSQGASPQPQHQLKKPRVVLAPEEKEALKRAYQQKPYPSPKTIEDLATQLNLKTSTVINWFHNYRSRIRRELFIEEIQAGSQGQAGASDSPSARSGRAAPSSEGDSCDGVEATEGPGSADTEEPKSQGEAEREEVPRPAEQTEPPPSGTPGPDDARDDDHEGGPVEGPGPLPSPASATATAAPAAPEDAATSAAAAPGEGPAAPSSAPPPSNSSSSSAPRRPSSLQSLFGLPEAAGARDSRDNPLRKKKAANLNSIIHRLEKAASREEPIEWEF
Chain of UniProt Q15392 (Q15392 whole entry, looked up): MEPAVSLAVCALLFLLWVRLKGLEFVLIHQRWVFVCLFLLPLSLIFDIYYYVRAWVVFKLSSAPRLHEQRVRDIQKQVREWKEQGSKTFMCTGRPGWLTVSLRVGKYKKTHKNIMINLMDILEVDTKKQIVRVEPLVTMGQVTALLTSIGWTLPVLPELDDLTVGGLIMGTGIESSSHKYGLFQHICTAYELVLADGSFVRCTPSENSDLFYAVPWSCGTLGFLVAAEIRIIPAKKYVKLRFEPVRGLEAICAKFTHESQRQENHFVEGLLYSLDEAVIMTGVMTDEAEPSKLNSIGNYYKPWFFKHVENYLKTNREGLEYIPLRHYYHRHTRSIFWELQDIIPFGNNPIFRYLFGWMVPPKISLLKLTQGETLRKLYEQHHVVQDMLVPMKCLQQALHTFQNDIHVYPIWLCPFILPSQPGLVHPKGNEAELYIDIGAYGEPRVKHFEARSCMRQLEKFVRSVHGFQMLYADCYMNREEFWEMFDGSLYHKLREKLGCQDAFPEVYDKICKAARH
Chain of UniProt Q8IX18 (Q8IX18 whole entry, looked up): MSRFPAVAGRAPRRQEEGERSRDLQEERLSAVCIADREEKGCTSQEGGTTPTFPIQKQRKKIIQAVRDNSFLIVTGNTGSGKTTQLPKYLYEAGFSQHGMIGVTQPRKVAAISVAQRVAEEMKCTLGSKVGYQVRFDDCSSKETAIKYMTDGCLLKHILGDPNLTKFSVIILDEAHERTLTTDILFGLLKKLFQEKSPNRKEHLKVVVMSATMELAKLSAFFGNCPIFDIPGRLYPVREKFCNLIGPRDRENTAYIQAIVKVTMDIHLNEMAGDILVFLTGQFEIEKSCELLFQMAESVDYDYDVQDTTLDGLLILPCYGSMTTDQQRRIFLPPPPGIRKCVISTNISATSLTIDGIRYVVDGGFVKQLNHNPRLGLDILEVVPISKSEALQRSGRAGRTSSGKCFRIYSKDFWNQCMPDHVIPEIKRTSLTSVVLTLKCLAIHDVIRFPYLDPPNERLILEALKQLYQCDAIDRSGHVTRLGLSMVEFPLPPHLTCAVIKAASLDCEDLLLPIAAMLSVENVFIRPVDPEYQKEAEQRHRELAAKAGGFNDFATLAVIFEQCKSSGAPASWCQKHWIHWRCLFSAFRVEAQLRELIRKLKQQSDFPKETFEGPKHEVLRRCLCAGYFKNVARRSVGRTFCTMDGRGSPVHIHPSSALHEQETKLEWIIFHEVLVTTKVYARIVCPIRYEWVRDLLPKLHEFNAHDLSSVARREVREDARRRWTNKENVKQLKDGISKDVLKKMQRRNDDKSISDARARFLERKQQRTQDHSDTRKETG
Chain of UniProt P23919 (P23919 whole entry, looked up): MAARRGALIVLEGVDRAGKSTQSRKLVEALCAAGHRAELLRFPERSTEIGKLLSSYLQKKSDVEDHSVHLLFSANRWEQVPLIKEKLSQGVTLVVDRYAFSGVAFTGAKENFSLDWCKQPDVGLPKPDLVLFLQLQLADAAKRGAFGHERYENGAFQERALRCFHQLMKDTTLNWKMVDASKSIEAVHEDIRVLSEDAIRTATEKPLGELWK
Chain of UniProt O75911 (O75911 whole entry, looked up): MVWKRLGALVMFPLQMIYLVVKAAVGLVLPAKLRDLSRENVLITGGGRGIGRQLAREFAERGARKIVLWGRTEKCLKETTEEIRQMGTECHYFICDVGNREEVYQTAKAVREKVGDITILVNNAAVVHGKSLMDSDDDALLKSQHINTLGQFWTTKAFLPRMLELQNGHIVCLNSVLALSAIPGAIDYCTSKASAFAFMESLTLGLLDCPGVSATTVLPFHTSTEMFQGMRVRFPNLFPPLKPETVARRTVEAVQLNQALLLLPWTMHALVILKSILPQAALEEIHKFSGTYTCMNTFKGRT
Chain of UniProt P50402 (P50402 whole entry, looked up): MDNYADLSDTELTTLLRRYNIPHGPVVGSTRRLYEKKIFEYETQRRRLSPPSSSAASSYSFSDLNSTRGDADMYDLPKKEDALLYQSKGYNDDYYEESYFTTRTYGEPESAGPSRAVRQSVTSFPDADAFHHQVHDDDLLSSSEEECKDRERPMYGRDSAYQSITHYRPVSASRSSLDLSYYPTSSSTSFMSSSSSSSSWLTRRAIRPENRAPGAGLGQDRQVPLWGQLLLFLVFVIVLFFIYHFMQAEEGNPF

Row | Target | log2 fold change [1] | log2 fold change [2] | log2 fold change [3] | log2 fold change [4] | log2 fold change (entinostat) | log2 fold change (vorinostat) | log2 fold change (citarinostat) | log2 fold change (silmitasertib) | log2 fold change [5] | log2 fold change [6] | log2 fold change (entospletinib)
1 | DAB2 (UniProt P98082) | -0.006 | -0.033 | -0.124 | 0.016 | -0.026 | -0.066 | 0.037 | 0.102 | 0.001 | -0.041 | 0.043
2 | DHCR24 (UniProt Q15392) | -0.022 | -0.037 | 0.048 | -0.024 | -0.082 | -0.012 | 0 | -0.018 | 0.041 | 1.08 (active) | -0.016
3 | DCAF10 (UniProt Q5QP82) | -0.018 | -0.02 | 0.026 | 0.033 | -0.021 | -0.015 | 0.08 | 0.122 | -0.028 | 0.357 (active) | 0.307
4 | DHRS3 (UniProt O75911) | -0.032 | -0.047 | -0.081 | -0.06 | 0.05 | -0.084 | 0.024 | 0.009 | 0.046 | -0.06 | -0.041
5 | FAM117A (UniProt Q9C073) | -0.135 | 0 | -0.05 | -0.03 | 0.046 | -0.011 | 0.043 | -0.422 (active) | 0.038 | -0.251 (active) | 0.067
6 | EMD (UniProt P50402) | -0.012 | -0.064 | -0.068 | -0.041 | -0.031 | -0.017 | -0.076 | 0.054 | -0.084 | -0.141 | 0.102
7 | DBNL isoform 3 (UniProt Q9UJU6) | 0.021 | -0.022 | -0.109 | -0.061 | -0.003 | -0.01 | 0.063 | 0.058 | 0.012 | 0.007 | -0.087
8 | CUX1 isoform 3 (UniProt P39880) | -0.016 | -0.006 | -0.034 | -0.076 | -0.028 | 0.034 | 0.019 | 0.046 | -0.022 | -0.004 | 0.016
9 | DHX40 (UniProt Q8IX18) | -0.093 | -0.036 | -0.157 | -0.042 | -0.004 | -0.097 | 0.081 | -0.027 | -0.116 | -0.04 | -0.055
10 | DTYMK (UniProt P23919) | 0.005 | -0.011 | -0.169 | -0.014 | -0.035 | 0.043 | 0.047 | -0.04 | -0.058 | -0.071 | 0.013
